# From PubChem BioAssay
# SARS PLpro yeast = blocks SARS-CoV papain-like protease in a yeast assay | S. cerevisiae expressing SARS-CoV PLpro, growth rescue | Potency, µM (top dose mostly 32.9 µM), for inactives: top-dose activity, positive = growth rescue, usual class: activators | 330,000 tested, 0.19% active | AID 485353; calls by dose curve; further: potency means the concentration at half of the fitted maximal effect; 0% is about no effect; nearly all actives have a fitted effect of over 55% in size
# Pf growth 96h = P. falciparum growth inhibition at 96 hours; P. falciparum luciferase reporter growth, 96 h; Potency, µM (titrated, usually from 28.7 µM), inactives show at the highest dose activity change, negative = inhibition, hits mostly inhibitors; 320,000 tested, 6.9% active; AID 504834; further: potency means the concentration at half of the fitted maximal effect; on the % scale 0 is the no-effect control and ±100 the full control effect
#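 Infected RBCs, 2% Hct / 0.05% parasitemia final; luciferase-reporter P. falciparum; cpd 96 h, 37 C, 5% CO2; luciferase detection reagent; luminescence.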
# HCV inhibitor = blocks hepatitis C virus | 340,000 tested, 3.4% active | AID 651820 | Potency, µM (highest dose often 41.8 µM), without a hit: at the highest dose activity change, negative = inhibition, actives largely listed as inhibitors | Huh7.5.1 HCVcc-Cre infection, luciferase reporter, 44 h; further: potency means the concentration at half of the fitted maximal effect; on the % scale 0 is the no-effect control and ±100 the full control effect
#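 Infectious HCVcc-Cre (~0.5 moi) was added to cells just after compound, with cells seeded 4 h earlier at 1,000 per well. Luciferase activity after 44 h culture reported infection; substrate was incubated 15 min at room temperature before reading.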
# Pf growth 48h = inhibits P. falciparum growth in the first generation, 48 h. P. falciparum luciferase growth in erythrocytes, 48 h. Potency, µM (titrated, usually from 28.7 µM), inactives show at the top dose activity change, negative = inhibition, most hits filed as inhibitors. 310,000 tested, 5.9% active; further: potency means the concentration at half of the fitted maximal effect; on the % scale 0 is the no-effect control and ±100 the full control effect
#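 Erythrocytes infected with P. falciparum carrying an integrated firefly luciferase reporter (2% hematocrit, 0.1% parasitemia final) were exposed to compounds in RPMI 1640 with 0.5% Albumax at 37 C, 5% CO2. Growth inhibition was scored as reduced luminescence.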
# HCMV antiviral = human cytomegalovirus inhibition; 410,000 tested, 4.5% active; activity change, negative = inhibition, % at 57.5 µM; HFF cells, HCMV-luciferase reporter, 72 h; stronger effect = lower value; in the data active means activity change below about -60%; inconclusive means no clear call, values can overlap the other calls; inactive means above about -39%; further: on the % scale 0 is the no-effect control and ±100 the full control effect
#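 Cell-based, HFFs, 1000 cells/well, 16 h 37C; cpds in DMSO + HCMV-luc, MOI 1 PFU/cell; 72 h 37C; OneGlo luminescence after 5 min RT; norm. to buffer vs Salinomycin 10uM.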
# Sm TGR block = inhibitors of Schistosoma mansoni thioredoxin glutathione reductase; Q962Y6; purified TGR, DTNB reduction, TNB absorbance 405 nm; Potency, µM (highest dose often 114 µM), inactives show top-dose activity change, negative = inhibition, most hits filed as inhibitors; 360,000 tested, 3% active; further: potency means the concentration at half of the fitted maximal effect; on the % scale 0 is the no-effect control and ±100 the full control effect; nearly all actives have a fitted effect of over 60% in size
#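 TGR 20 nM + NADPH 100 uM (dispensed conc.), cpd preinc 15 min RT; start with NADPH (500 uM addition) then DTNB (15 mM addition). Kinetic TNB absorbance, 405 nm filter. Four-parameter Hill fit across titration.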
# * hit, by the source's call; i = inactive; ? = inconclusive; nt = no result shown; + = active, no number; [ ] = remark or other dose. An excerpt weighted towards active compounds, which were near 15% of everything screened. Unless noted, the call rests on the fitted dose curve; in most records, active means well fitted curve in the direction sought with a large enough effect; inconclusive means small, poorly fitted or top-dose-only effect, or another doubt; inactive means no such curve, though single readings can be large; an effect the other way counts as inactive or inconclusive.
SMILES,SARS PLpro yeast,Pf growth 96h,HCV inhibitor,Pf growth 48h,HCMV antiviral,Sm TGR block
O=C(NNC(=O)c1ccc(Cl)c(Cl)c1)c1cccnc1,-2.1%,35.7%,21.7%,38.2%,5.7,0.3%
S=c1[nH]nc(-c2ccco2)n1/N=C/C(Cl)=C/c1ccccc1,-1.8%,64.9%,16.2%,5.22µM*,?,-36.0%
COc1cccc(-c2nnc3sc(CN4CCCCC4)cn23)c1,nt,nt,nt,nt,22.8,5.3%
CCc1ccc(-c2cc(C)no2)cc1S(=O)(=O)N1CCN(c2cc(C)ccc2C)CC1,-0.4%,11.5%,?,13.1µM*,0.0,-10.3%
Cc1cc(-c2ccc(C)c(S(=O)(=O)NCCc3ccco3)c2)on1,?,?,-10.4%,5.5%,1.9,-35.9%
COc1cccc(NC(=O)Nc2nc(SC(C)(C)C)ns2)c1,-4.3%,-90.5%,?,?,-94.8*,13.3%
COc1cccc(CN2CCc3nc(N4CCN(c5ncccn5)CC4)ncc3C2)c1,nt,nt,nt,nt,?,27.8%
NC(=O)CCn1c(C(=O)c2cc(Cl)c(N)c(Cl)c2)c2ccccc2[n+]1[O-],-1.2%,10.4µM*,6.0%,?,-38.9,4.2%
CN(C)C(=O)NC(Nc1ccc(Cl)cc1Cl)C(Cl)(Cl)Cl (stereo not given),-11.9%,0.9%,?,-5.8%,-19.8,-19.5%
Cn1nc(OCC(=O)O)cc1C(F)(F)F,0.0%,16.6%,10.6%,-5.0%,29.3,13.4%
Cn1cc(CC(=O)NCCN2CCOCC2)c2ccccc21,-6.1%,?,?,8.8%,-7.2,?
Cc1ccc(C)c(N2N=C(C(=O)Nc3ccc(N4CCOCC4)cc3)CCC2=O)c1,-18.4%,66.1%,40.2%,?,nt,1.9%
COc1ccc([C@H]2CC(=O)C[C@@H](CCn3cc(CCc4ccccc4)nn3)O2)cc1,nt,nt,nt,nt,-29.7,nt
CCOc1ccc(OCC)c(S(=O)(=O)NCCOC23CC4CC(CC(C4)C2)C3)c1,-46.4%,9.2%,10µM*,?,-73.4*,-2.4%
CCCCCCCCCCCCCCCCOCCOCCOCCOCCOCCOCCOCCOCCOCCOCCOCCOCCOCCOCCOCCOCCOCCOCCOCCOCCO,nt,6.75µM*,nt,13.5µM*,nt,nt
O=[N+]([O-])c1ccc(O)c(/C=N/Nc2nc3ccccc3[nH]2)c1,11.2µM*,75.7%,11.2µM*,2.33µM*,-99.2*,3.6%
Cc1cc(C)cc(N2C(=O)CC(Sc3ncn[nH]3)C2=O)c1 (stereo not given),-5.0%,i,0.2%,-7.6%,-2.7,0.501µM*
CCC1CN(C(=O)N2CCC(C(=O)NCCc3ccccc3OC)CC2)c2ccccc2O1 (stereo not given),-1.5%,?,?,?,+,1.0%
Cc1ccc(NC(=S)NNc2ccc(C(=O)O)cc2[N+](=O)[O-])cc1C,nt,nt,25.8%,nt,?,nt
OCCOc1ccc(CN2CCN(CCCc3ccccc3)C(CCO)C2)cc1 (stereo not given),4.1%,18.9%,8.5%,-10.4%,13.4,-13.6%
C[C@@H]1CN([C@@H](C)CO)C(=O)CCCn2nncc2CO[C@@H]1CN(C)C(=O)c1ccncc1,nt,nt,nt,nt,20.6,nt
COc1ccc(Cl)cc1NCC(=O)Nc1ccc(OC)c(S(=O)(=O)N2CCCCC2)c1,-0.4%,?,?,9.28µM*,0.0,-0.9%
CCCn1c(C)cc(C(=O)CN2C(=O)c3ccccc3S2(=O)=O)c1C,nt,nt,nt,nt,-86.4*,nt
OC1c2cc(Cl)cc(Cl)c2N=C2CCCN21 (stereo not given),nt,nt,nt,nt,-15.9,nt
CC(Nc1nc(-c2ccc(F)cc2)cs1)c1nc2cc(C(F)(F)F)ccc2n1CCOCCO (stereo not given),nt,nt,1.2%,nt,-1.8,nt
SMILES,SARS PLpro yeast,Pf growth 96h,HCV inhibitor,Pf growth 48h,HCMV antiviral,Sm TGR block
CCc1nccn1CCC(=O)NC1CC(C)(C)Cc2c1cnn2-c1cccc(F)c1 (stereo not given),7.7%,-5.7%,?,53.4%,-1.7,2.9%
COc1ccc(Cc2nnc(NC(=O)Nc3ccccc3F)s2)cc1OC,-9.9%,11.7µM*,?,?,-11.4,10.5%
O=C(CSc1nccn1-c1cccc(Cl)c1)Nc1cccc2ccccc12,nt,nt,nt,nt,-62.8*,2.4%
Cc1nnc(NC(=O)c2cccc(S(=O)(=O)N3CCCC3)c2)s1,-1.6%,-9.4%,25.2%,21.0%,-1.9,-19.3%
Cc1cc2cc(C(c3nnnn3Cc3ccco3)N3CCc4ccccc4C3)c(=O)[nH]c2cc1C (stereo not given),0.8%,193.4%,?,?,3.7,3.55µM*
COc1ccc(C(=O)CCC(=O)Nc2cccc(Cl)c2)cc1,-0.2%,?,-10.6%,7.9%,-1.3,0.3%
CNC(C)[C@@H](O)c1ccc(O)cc1 (stereo not given in full),nt,-18.3%,nt,-4.0%,nt,nt
COc1ccc(-c2noc(CSc3nc4ccccc4[nH]3)n2)cc1,nt,nt,nt,nt,?,10.1%
Cc1ccc(N(Cc2ccc(C(=O)NCCSc3ccccn3)cc2)S(C)(=O)=O)cc1C,-11.9%,0.738µM*,1.6%,?,6.5,-13.6%
CCC1CN(S(=O)(=O)c2cc(-c3cc(C)no3)ccc2OC)c2cc(C)ccc2O1 (stereo not given),-1.5%,?,?,10.4µM*,?,2.9%
N#C/C(=C\c1cc(Cl)c(OCc2ccc(Cl)cc2)c(Cl)c1)C(N)=O,-0.8%,91.6%,nt,12.1%,nt,0.5%
O=[N+]([O-])c1ccc(O)c(/C=N/Nc2ncnc3c2cnn3-c2ccccc2)c1,-2.3%,0.522µM*,2.82µM*,1.17µM*,-98.9*,0.6%
Cc1ccc(C(=O)N2CCN(Cc3ccc4c(c3)OCO4)CC2)cc1S(=O)(=O)N1CCOCC1,0.3%,10.4µM*,?,?,?,-26.5%
CCc1ccc(-c2cc(C)no2)cc1S(=O)(=O)N1CCCN(Cc2ccc(F)cc2)C1,-4.5%,?,10µM*,?,0.0,2.1%
CCc1cccc(NC(=O)C(c2ccccc2)N2Cc3ccccc3C2=O)c1 (stereo not given),nt,nt,nt,nt,8.7,1.0%
Cc1ccc(S(=O)(=O)N2CCN(Cc3cc4c(cc3Br)OCCO4)CC2)cc1,4.3%,?,?,?,-13.4,-24.9%
O=c1cc(N2CCN(c3ccc(F)cc3)CC2)[nH]c(=O)n1C1CCCCC1,-10.8%,92.1%,27.5%,-5.6%,45.6,3.4%
CCOC(=O)c1c(S(=O)(=O)NCC(=O)Nc2ccc(C)c(N(C)C)c2)c(C)n(C)c1C,nt,nt,nt,nt,-11.6,1.1%
Cc1nnc(SCC(=O)NC2CCCC(C)C2C)n1N (stereo not given),-9.0%,nt,-4.0%,nt,-37.7,nt
Cc1cc(NC(=O)CCC(=O)N(Cc2ccco2)C2(C(=O)NC3CCCC3)CCC(C)CC2)no1 (stereo not given),5.4%,?,14.1µM*,14.7µM*,-12.5,14.6%
Cc1ccc(S(=O)(=O)/N=C(/Nc2cccc(O)c2)c2ccccc2)cc1,-0.7%,71.8%,11.2µM*,-6.5%,-9.1,4.6%
CC(C)c1[nH]nc2c1C(c1cccc(C(F)(F)F)c1)N(c1ccccc1)C2=O (stereo not given),nt,nt,nt,nt,-32.5,nt
C=CCOC(=O)N1CCC2CC1c1cc(-c3cccc(C)c3)ccc12 (stereo not given),nt,nt,3.4%[8.37 µM],nt,-11.9,nt
